The source of these data is the OligoGym collection.
Further: reference of the scale not given here.

The target in one experiment is PPP1R13B. The experiment can be described thus: pooled miR-30 sensor sort-seq; sequence = guide strand. As to conditions: shRNA.
In the case of TTTCTTCAGCTTGTTCTCCTGG, the sensor-assay potency score (higher = more potent) stood at 0.329.
TTCAGAAATAGACTGCTGCTGA displayed a sensor-assay potency score (higher = more potent) of 0.172.
Still for that read-out and setting: the value for TACATTTATTACATTTCTCTGA was -0.374; that for TAAGAGTTCCTTCTGCTGCTGA was 0.621; that for TTGCTGTAGTCGACTTGTCCTC was -0.682.
In turn, TACACTGCTTTAACTGACTTAT gave a sensor-assay potency score (higher = more potent) of -0.93.
Consider TTAACTGACTTATTTAAGGCGC, for which the sensor-assay potency score (higher = more potent) came out at 0.229.

A further experiment addresses PPP1R15A. The description is as above. As to conditions: shRNA.
Take TTCAGGAAGGGAACTGCTGGTT: the sensor-assay potency score (higher = more potent) is -0.684.
Same read-out and setting: then ATGGACAGTGACCTTCTCGGAG, with -1.22; and TTTTACTGCTTCCACCAGCCAG, with -1.03; and TAGAGGTTCTGTGAGCTTCTTT, with 0.0683.
Still for that read-out and setting: then TGGACAGTGACCTTCTCGGAGA, with -1.41; and TAGGGGAGTCTCAGGGTCCGGA, with -1.44; and TTCTGTGAGCTTCTTTCTTTAC, with -1.62.
Still for that read-out and setting: then TTTACTGCTTCCACCAGCCAGG, with -0.645; and TCCTTTTACTGCTTCCACCAGC, with -1.39; and TTGCCAGAGGAGTCCTAGCTTC, with -1.05.
TTCTGTTCTTTTATCCTCCGTG returned a sensor-assay potency score (higher = more potent) of -0.152.
AAGAGAACTTGTTAACTCCCTC: the sensor-assay potency score (higher = more potent) was found to be 0.225.
